Bioassay records from PubChem.
Pf Dd2 inh: blocks in vitro growth of P. falciparum Dd2; AID 1347417; P. falciparum Dd2 growth, SYBR Green, 72 h; Potency, µM (titrated, usually from 28.9 µM), for inactives: at the top dose activity, negative = inhibition, hits mostly inhibitors; actives 4.3% (n = 120,000); active = well fitted inhibition curve with a large enough effect;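 also: plate controls were DMSO vehicle for no effect and reference drug for full effect; nearly all actives have a fitted effect of over 65% in size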
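Infected erythrocytes (Dd2, 0.3% parasitemia, 2.5% hematocrit final) are added to compound in RPMI-1640/Albumax II medium, grown 72 h at 37C in low oxygen, then lysed with saponin/Triton-X containing SYBR Green and read by fluorescence.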
The depositor's hits bear a star; i = inactive; [ ] = another dose, or the depositor's remark. This is one part of a sample in which hits are shown more often than they occur. Potency is read from the fitted curve at half-maximal effect.

SMILES	Pf Dd2 inh
COc1ccc(-c2cc(N3CCN(C(=O)c4ccc(C)nc4)CC3)n[nH]2)cc1	i
Cc1ccc(S(=O)(=O)c2cn(Cc3ccc(F)cc3)c3cc(N4CCCC4)c(F)cc3c2=O)cc1	-13.0%
O=C1Nc2ccccc2CC12CCN(Cc1cccnc1)C2 (stereo unspecified)	-29.6%[44.1 µM]
N#Cc1ccc(O[C@@H]2CCOC[C@H]2NC(=O)c2nnc3n2CCCCC3)cc1	-29.0%
Cc1cccc(-n2nc(C)n(CC(=O)N[C@@H]3CS(=O)(=O)C[C@H]3O)c2=O)c1	1.3%
COC[C@@H]1CN(Cc2ccc(F)cc2F)C[C@H]1C(=O)NC1CC1	-28.7%
COc1ccc(CCNC(=O)C2CC(=O)N(c3n[nH]c4ccccc34)C2)cc1OC (stereo unspecified)	-2.3%
COc1ccc(OC)c(NC(=O)Cn2cccc2-c2nc(-c3ccc(OC)c(F)c3)no2)c1	4.8%
CCn1nc(C(C)C)cc1C(=O)NCCS(=O)(=O)N1CCCC1	9.1%
CCn1cc(S(=O)(=O)c2cccc(C)c2)c(=O)c2cc(F)c(N3CCN(c4ccccc4)CC3)cc21	i
Fc1ccc(CCNc2nccc(-c3cccnc3)n2)cc1	-27.2%
Cc1cccc(C(=O)N2CC(C(=O)NCCc3ccncc3)C3(CCOCC3)C2)c1 (stereo unspecified)	12.3%
Cc1nc(C)n(CCNC(=O)[C@H]2CNC[C@@H](C(=O)N3CCOCC3)C2)n1	21.0%
COc1ccc2nc(N(Cc3cccnc3)C(=O)C3CCCCC3)sc2c1	2.51µM*
Cc1ccc(-n2nc3c(N4CCC(C(=O)NCCc5ccccc5C)CC4)nnc(C)c3c2C)cc1	8.91µM*
CC(NC(=O)c1ccc2c(c1)CCN2S(C)(=O)=O)c1ccccc1 (stereo unspecified)	26.1%
Cc1nc(CCNS(=O)(=O)c2ccc3c(c2)OCCO3)no1	0.9%
NC(=O)C1CCN(C(=O)C[C@@H]2CCNC[C@@H]2Cc2cc(COc3ccccc3)on2)CC1	11.7%
CC(C)CN(CC(C)C)S(=O)(=O)c1ccc(C(=O)Nc2sc3c(c2C(N)=O)CCN(C(C)C)C3)cc1	58.3%
CC1Cc2ccccc2N1C(=O)CSc1nnc(-c2cccc(Cl)c2)o1 (stereo unspecified)	i
Cc1ccc(C(=O)N2C(C(=O)NCC(C)C)COC23CCN(C(=O)c2cccc(Cl)c2)CC3)cc1 (stereo unspecified)	10µM*
Cc1ccccc1Cn1c2ccccc2c2cnn(CC(=O)NCCc3ccc(Cl)cc3)c(=O)c21	18.1%
O=C(NCc1ccccc1)c1ccc(CSc2nc3cccnc3n2Cc2ccccc2F)cc1	3.0%
O=C(NCc1nnc2n1C(C(=O)O)CC2)c1ccc2c(c1)OCO2 (stereo unspecified)	13.3%
COc1ccc(CCNC(=O)c2ccc3c(c2)N(Cc2cc(C)ccc2C)C(=O)c2ccccc2S3=O)cc1OC (stereo unspecified)	4.47µM*
SMILES	Pf Dd2 inh
CCCCS(=O)(=O)Nc1ccc([C@H]2OCC(=O)N(Cc3ccc(F)cc3)[C@@H]2CO)cc1	-13.2%
CCc1ccc(-n2c(=O)c3c4c(sc3n(Cc3ccccc3C#N)c2=O)CCCC4)cc1	8.8%
COc1ccc(C(=O)NC(c2ccccc2Cl)c2cc(Cl)c3cccnc3c2O)cc1 (stereo unspecified)	3.55µM*
CCOc1ccc(C(=O)N2CCC(N3C(=O)CCC3C(=O)NC(C)C)CC2)cc1 (stereo unspecified)	9.8%
CC(C)c1cccc(NC(=O)CN2C(=O)NC3(CCOCC3)C2=O)c1	-9.1%
COC(=O)[C@@H]1Cc2nc[nH]c2CN1Cc1ccc([N+](=O)[O-])cc1	-29.5%[44.1 µM]
O=C(O)c1cccc(-c2cccc(C(F)(F)F)c2)c1	5.0%[44.1 µM]
COc1ccc(S(=O)(=O)Nc2ccc(C)n(CC(=O)NCc3ccccc3)c2=O)cc1	-12.9%
COc1cc(OC)c(NC(=O)CCNS(=O)(=O)c2ccc3c(c2)oc(=O)n3C)cc1Cl	3.6%
Cc1cc(C)cc(NC(=O)CCS(=O)(=O)c2ccc3nc(C)sc3c2)c1	0.5%
CCN1CCN(CC(O)COc2cccc(CNCCCc3scnc3C)c2)CC1 (stereo unspecified)	i
Cn1nc(C(=O)N2C[C@@H](Oc3cccnc3)C[C@H]2C(=O)NC2CC2)c2ccccc21	-1.6%
CCCN(CC1CCOC1)S(=O)(=O)c1ccc(Cl)s1 (stereo unspecified)	i[5.79 µM]
CCOC(=O)N1CCN(C(=O)Cn2ncc3c4ccccc4n(Cc4ccc(F)cc4)c3c2=O)CC1	10µM*
CCOC(=O)C1(Cc2cccc(C(F)(F)F)c2)CCN(Cc2cc(C(C)C)n[nH]2)CC1	7.08µM*
COc1ccc(NC(=O)C2CCN(c3cc(C(F)(F)F)ncn3)CC2)cc1OC	11.2µM*
c1cc(-c2noc([C@@H]3CCCN3C3CCC3)n2)cc(N2CCOCC2)n1	i
Cc1ccsc1C(=O)N1CCC(O)(c2ccccc2)[C@H](N(C)C)C1 (stereo partly specified)	i[5.79 µM]
Cc1noc(-c2cn(C3CCN(C(=O)Cc4cccc(F)c4)CC3)nn2)n1	i
Cc1cc2oc(=O)c(CC(=O)O)c(C)c2c2occ(-c3ccc(F)cc3)c12	7.0%
CCN1CCN(c2cc(C)c3cc(NC(=O)/C=C/c4ccc(C)cc4)ccc3n2)CC1	1.12µM*
O=C(Nc1ccccc1)Nc1ccc(-c2nnc3n2CCCC3)cc1	31.4%
Cc1nn(CC(=O)NC2CCC(C)CC2)c(=O)c2c1sc1ccccc12 (stereo unspecified)	i
CNc1ccc(-c2noc([C@@H]3CCCN3Cc3ccc(CO)o3)n2)cn1	i
O=C(O)c1cccc(NC(=O)c2cc3cc(Br)cc(Br)c3oc2=O)c1	-8.2%
SMILES	Pf Dd2 inh
NC(=O)[C@H](CC1CCCCC1)NC(=O)[C@H]1CNCCN1C(=O)c1cccs1	i
COC(=O)c1ccc2c(=O)n(CCCCCC(=O)N3CCN(c4cc(Cl)ccc4C)CC3)c(=O)[nH]c2c1	10µM*
COCc1ccc(C(=O)N2CCc3c(ncnc3N3CCOCC3)C2)o1	-13.9%
Cc1ccc(C)c(Cn2c3ccccc3c3cnn(CC(=O)NC(C)c4ccccc4)c(=O)c32)c1 (stereo unspecified)	26.8%
COCCOCC(=O)N1CCC(c2noc(C3CC3)n2)C1 (stereo unspecified)	12.3%[5.79 µM]
COC1CCOC2(CCN(C(=O)c3sccc3C)CC2)C1 (stereo unspecified)	6.6%
CC1CCCN(Cc2nc3c(c(=O)n(C)c(=O)n3C)n2Cc2ccc(Cl)cc2Cl)C1 (stereo unspecified)	6.4%
Cc1ccccc1CN1CCC(CNc2ncnc3onc(-c4ccc(F)cc4)c23)CC1	3.98µM*
O=C(N1CCCCC1)N1CCN(c2ccc(Cl)nn2)C(=O)C1	18.8%
Cc1oc(-c2ccc(C(=O)Nc3cc(F)ccc3F)cc2)nc1COc1ccccc1	i
COC(=O)[C@@H](C)NC(=O)c1coc(COc2cccc(C(F)(F)F)c2)n1	2.5%
Cc1ccccc1NC(=O)c1ccc(F)c(S(=O)(=O)N2CCN(c3ccccc3F)CC2)c1	22.2%
COCCNC(=O)C[C@@H]1c2nc(-c3ccccc3)sc2C[C@@H]2[C@](C)(CO)[C@H](O)CC[C@]21C	-9.1%
CCOc1ccc(NC(=O)CC2C(=O)OCCN2CC)cc1 (stereo unspecified)	77.9%
COc1ccc(-c2ccc(=O)n3c2[C@@H]2C[C@@H](CN(C(=O)C(C)(C)C)C2)C3)cc1	9.2%[44.1 µM]
COc1ccc(OC)c(NC(=O)c2ccc3c(Cl)c4c(nc3c2)CCCC4)c1	-5.1%
CCOc1ccccc1NC(=O)Cc1csc(COc2cccc(C)c2)n1	11.2µM*
CCc1nc(-c2c3n(c(=O)n(CC(=O)NCc4cccs4)c2=O)CCCC3)no1	15.7%
O=C(NCCc1ccc(Cl)cc1)c1ccc2c(c1)N(Cc1c(F)cccc1Cl)C(=O)CS2	i
COc1ccc(Cn2c(CCC(=O)Nc3ccc(C)cc3)nc3cccnc32)cc1	10µM*
